RAM network inh: inhibitors of the yeast RAM network, primary screen, dse1pr::URA3 reporter, 5-FOA selection; inhibition, % at 50 µM; S. cerevisiae dse1pr::URA3 reporter, 5-FOA growth OD615, 2 d; analog-sensitive cbk1-as2 kinase mutant strain; 1.8% of 190,000 active;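 active means inhibition above a set limit, 3 SD over mean compound inhibition, cut at about 8.4% in these data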;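 further: inhibition rescues growth on 5-FOA so higher OD means more RAM inhibition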
CHOP inh: inhibitors of CHOP promoter induction, primary screen, cell-based, unfolded protein response, luciferase reporter; CHO-K1 CHOP-promoter luciferase, tunicamycin-induced, 15-18 h; inhibition, % at 10 µM; 3.8% of 220,000 active;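 active means compounds that reduced the stress-induced luciferase reporter signal by more than about 70% of percent inhibition, limit read from the data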
L major viab: Leishmania major promastigote growth inhibition, primary screen | Leishmania major promastigotes, resazurin fluorescence viability | inhibition, % at 10 µM | 9% of 200,000 active; in the data active means inhibition above about 50%;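 further: promastigotes grown with compound for 44 hours at 28 °C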
WT yeast gro inh: growth inhibition of WT strain, primary screen, mitochondrial fusion inhibitor project, WT and mutant strains, chemical genetic. inhibition, % at 10 µM. 2.1% of 190,000 active. mitochondrial fusion phenotypic screen; in the data active means inhibition above about 58%; tested in S. cerevisiae
CHOP confirm: retest of CHOP induction inhibitors, confirmation, cell-based; 45% of 2,100 active; inhibition, % at 10 µM; shares compounds with CHOP inh; AID 504437, 2011; CHO-CHOP promoter luciferase reporter, tunicamycin-induced, luminescence;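 active means mean of three repeat readings of reporter signal inhibition above a set limit, cut at about 70% in these data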
Each line names hits and unclear results; the compound was inactive in the other large screens (follow-up assays come after a bar, where shown). A selection: hits, their analogues and other compounds. The true share with any hit is near 13%.

Nc1c(S(=O)(=O)c2ccccc2)c2nc3ccccc3nc2n1/N=C/c1cccc(O)c1	CHOP inh 102.9, L major viab 91.1 | CHOP confirm 71.9
O=[N+]([O-])c1ccc(OCc2cnc(Cl)s2)c([N+](=O)[O-])c1	none
O=C(/C=C/c1ccccc1)NC(NC(=S)Nc1cccc(Cl)c1)C(Cl)(Cl)Cl (stereo unspecified)	RAM network inh 8.9, CHOP inh 111 | CHOP confirm inactive
Cc1ccc(N(CN2C(=O)c3ccccc3C2=O)C(=O)c2ccc([N+](=O)[O-])cc2[N+](=O)[O-])cc1	none
Cc1ccc(C(=O)/C=C\C(=O)c2ccc(C)cc2)cc1	CHOP inh 102, L major viab 100 | CHOP confirm inactive
O=C(CCl)Nc1cccc(Oc2ccccc2)c1	CHOP inh 107, L major viab 98 | CHOP confirm inactive
COC(=O)c1ccc2c(=O)n(NC(=O)C(c3ccccc3)c3ccccc3)c(=S)[nH]c2c1	CHOP inh 102 | CHOP confirm inactive
COC(=O)C(Nc1ccccc1Cl)(c1cc(C)c(O)c(C)c1)C(F)(F)F (stereo unspecified)	CHOP inh 109, WT yeast gro inh 90 | CHOP confirm 97
Cc1ccc(Sc2ccc(NC(=O)c3ccc(S(C)(=O)=O)cc3Cl)cc2)cc1	CHOP inh 97.8 | CHOP confirm inactive
CC1(C)Cc2c(c(N3CCOCC3)nc3sc4c(NCc5ccco5)nnnc4c23)CS1	none
Cc1cccc(C(=O)NNC(=O)CN2C(=O)c3ccccc3C2=O)c1	none
CCN(CC)CCNC(=O)Cc1nn(CC)c(=O)c2ccccc12	none
CC1=NN(C(=S)Nc2ccccc2)C(C)(C)C1	none
N#Cc1cc(Oc2ccccc2)c(-n2nnc3ccccc32)cc1C#N	none
COc1ccc(C(CCNCc2ccc(F)cc2)c2ccc(F)cc2)cc1 (stereo unspecified)	CHOP inh 100.6, L major viab 72.1, WT yeast gro inh 59.2 | CHOP confirm 105.3
COc1cccc(C(=O)O/N=C(\N)c2ccncc2)c1	none
O=C(Cc1ccccc1)Nc1cccc(N2C(=O)C=CC2=O)c1	CHOP inh 109 | CHOP confirm 132
C/C(=N\NC(=O)COc1ccc(C(C)(C)C)cc1)c1ccc(N2CCOCC2)cc1	CHOP inh 101, L major viab 74 | CHOP confirm 92
COc1ccc(C2=NN(c3ccccc3)C(c3cn(CCC(=O)O)nc3-c3ccccc3)C2)cc1 (stereo unspecified)	CHOP inh 96.1 | CHOP confirm inactive
CC1CCCN(S(=O)(=O)c2ccc(C(=O)Nc3nnc(-c4ccccc4Cl)o3)cc2)C1 (stereo unspecified)	CHOP inh 98, L major viab 100 | CHOP confirm inactive
Cc1cccc(NC(=O)c2ccc(NC(C)c3ccccc3)c([N+](=O)[O-])c2)n1 (stereo unspecified)	none
COc1ccc(C(=N/O)/C(=N/O)c2ccc(OC)cc2)cc1	none
Cc1ccc(C2=NN3C(C(=O)c4ccccc4)Oc4ccccc4C3C2)cc1 (stereo unspecified)	none
CC(C)CC(C)c1cc(N)nc2nc3ccccc3n12 (stereo unspecified)	none
Fc1ccc(-c2nnn3c2nc(NCc2ccccc2)c2ccccc23)cc1	none (no result: RAM network inh, L major viab, WT yeast gro inh)
O=S(=O)(Nc1ccc2cn[nH]c2c1)c1ccc(Cl)s1	none
O=C(Nc1nc2ccccc2s1)C1CC(=O)N(c2ccc(Cl)cc2)C1 (stereo unspecified)	CHOP inh 105 | CHOP confirm inactive
CN(C(=O)CCl)C1CCCc2ccccc21 (stereo unspecified)	CHOP inh 105.9, L major viab 85.8 | CHOP confirm 80.2
OC1CCN(c2c3c(nc4cc(-c5cccc(F)c5)nn24)CCCC3)CC1	none
Cc1ccc(C(=O)CC(=O)c2cc(Cl)ccc2O)cc1	RAM network inh 10, CHOP inh 102, L major viab 99, WT yeast gro inh 62 | CHOP confirm 72
O=[N+]([O-])c1ccc(O)c(/C=N/Nc2ccccc2Cl)c1	CHOP inh 96 | CHOP confirm 125
C=CCn1c(SCC(=O)c2[nH]c(C)c(C(=O)OC)c2C)nc2scc(-c3ccc(OC)c(OC)c3)c2c1=O	CHOP inh 102 | CHOP confirm 120
C/C(=N\NC(=O)OC(C)(C)C)c1ccccc1Br	none
C/C(=N\NC(=O)c1cccc([N+](=O)[O-])c1)c1ccco1	none (no result: RAM network inh, L major viab, WT yeast gro inh)
CCOC(=O)Cc1csc(NC(=O)COc2cc(C)cc(C)c2)n1	none
CCOC(=O)c1ccc(NC(=O)CSc2nnc(CCc3ccc(C)o3)n2-c2ccccc2)cc1	CHOP inh 103.1, L major viab 51.6 | CHOP confirm inactive
O=C(N/N=C/c1ccc([N+](=O)[O-])s1)c1cccc(Br)c1	CHOP inh 97.3, L major viab 100.4 | CHOP confirm inactive
Oc1c(C=NCc2ccc(F)cc2)[nH]c2ccc(Br)c(Cl)c12	none (no result: WT yeast gro inh)
CC(=O)Nc1sc(N/N=C\c2ccccc2Cl)nc1-c1cccs1	CHOP inh 103 | CHOP confirm inactive
O=[N+]([O-])c1ccc(-c2nc(C(Cl)Cl)c3ccccc3n2)cc1	CHOP inh 105 (no result: RAM network inh, L major viab, WT yeast gro inh) | CHOP confirm 124
Cc1c(CN2CCC(CO)(CCOc3ccccc3)CC2)[nH]c2c(Cl)cccc12	CHOP inh 105.4, L major viab 100.1, WT yeast gro inh 92.9 | CHOP confirm 71.1
Cc1nn(-c2ccccc2Cl)c(Cl)c1/C=N/Nc1nc2ccccc2s1	CHOP inh 96.7, L major viab 59.4 | CHOP confirm 98.4
Cn1nc(C(=O)Nc2nc(-c3ccc(F)cc3)cs2)ccc1=O	none (no result: RAM network inh, L major viab, WT yeast gro inh)
CC(C)c1ccc(N2C(=O)CC(Sc3ncn[nH]3)C2=O)cc1 (stereo unspecified)	none
C=CCNc1cc(N2CCCC2)ccc1[N+](=O)[O-]	none
COc1ccc(Cn2c(-c3ccccc3)nc3c(c(=O)c4ccccc4n3C)c2=O)cc1	none
CC(C)N1CCN(Cc2ccoc2)CC1CCO (stereo unspecified)	none
COc1cc2c(cc1NC(=O)c1cc(-c3ccccn3)nc3ccccc13)oc1ccccc12	none
C#Cc1ccc([C@H]2C=C(C(=O)NC3CC3)O[C@@H](OCC)[C@@H]2CCCO)cc1	none
CCOC(=O)C1=C(O)/C(=C\c2ccc(CNC(=O)C(=O)Nc3ccc(C)c(C)c3)o2)N=C1C	CHOP inh 109 | CHOP confirm inactive
O=c1c2ccccc2c(C=Nc2cccc(O)c2)c(O)n1-c1ccc2c(c1)OCO2	CHOP inh 107.3 | CHOP confirm inactive
CC1CCN(C(=O)COC(=O)c2ccc3c(c2)OCO3)CC1	none
CCCn1c(=O)c(C(=O)NNS(=O)(=O)c2ccc(Cl)cc2)c(O)c2ccccc21	CHOP inh 106.9 | CHOP confirm inactive
O=[N+]([O-])c1cccc(/C=N/Nc2nc(NCc3ccccc3)nc(N3CCOCC3)n2)c1	CHOP inh 104.3 | CHOP confirm inactive
Cc1nn(-c2ccccc2)c(N)c1Sc1ccc([N+](=O)[O-])cc1	none
COc1ccc(OCc2n(CC(=O)OC3CC(C)CCC3C(C)C)c3ccccc3[n+]2C)cc1 (stereo unspecified)	CHOP inh 97 (no result: RAM network inh, L major viab, WT yeast gro inh) | CHOP confirm 95
